Screens: PubChem BioAssay, several laboratories
LANA DNA inh: inhibitors of KSHV LANA C-terminal domain DNA binding; MBP-C-LANA/FAM-LBS DNA binding, fluorescence polarization; inhibition, % at 9 µM; actives 0.078% (n = 340,000);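 active means highest replicate inhibition at or above 60% at 9 µM, even if other replicates fall short; inactive means all replicates below 60% inhibition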
RTF Ca sens act: increases calcium sensitivity of human cardiac regulated thin filaments. activation, % at 7.2 µM. IANBD-labeled TnC RTF fluorescence at EC20 calcium; 0% EC20 calcium, 100% full calcium. actives 0.24% (n = 340,000);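 active means activation above the mean over all tested compounds plus 3 SD, cut at about 30% in these data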;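 further: rise in fluorescence read as greater calcium sensitivity of cardiac thin filaments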
RTF Ca sens inh: cardiac RTF calcium desensitization; AID 493244; actives 0.12% (n = 340,000); IANBD-labeled cardiac RTF, Ca2+ fluorescence; inhibition, % at 7.15 µM;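 active means inhibition above the mean inhibition of all tested compounds plus 3 SD, cut at about 17% in these data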;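 further: assay run at fixed EC70 calcium of 1.6 mM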
Keap1-Nrf2 PPI: inhibitors of human Keap1-Nrf2 protein-protein interaction. Q14145. Keap1 Kelch-Nrf2 peptide fluorescence polarization, 1536-well. inhibition, % at 9.4 µM. actives 0.15% (n = 340,000). AID 504523; in the data active means inhibition above about 12%;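 further: human Keap1 Kelch domain with fluorescein labeled Nrf2 9mer peptide probe; higher means more block of Keap1 binding to Nrf2 peptide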
E coli Lon inh: inhibits E. coli Lon protease; inhibition, % at 7.94 µM; purified E. coli Lon protease, fluorescence polarization; actives 0.42% (n = 360,000); in the data active means inhibition above about 13%, passing the limit was not always enough
Target sequence (P0A9M0 whole entry, looked up): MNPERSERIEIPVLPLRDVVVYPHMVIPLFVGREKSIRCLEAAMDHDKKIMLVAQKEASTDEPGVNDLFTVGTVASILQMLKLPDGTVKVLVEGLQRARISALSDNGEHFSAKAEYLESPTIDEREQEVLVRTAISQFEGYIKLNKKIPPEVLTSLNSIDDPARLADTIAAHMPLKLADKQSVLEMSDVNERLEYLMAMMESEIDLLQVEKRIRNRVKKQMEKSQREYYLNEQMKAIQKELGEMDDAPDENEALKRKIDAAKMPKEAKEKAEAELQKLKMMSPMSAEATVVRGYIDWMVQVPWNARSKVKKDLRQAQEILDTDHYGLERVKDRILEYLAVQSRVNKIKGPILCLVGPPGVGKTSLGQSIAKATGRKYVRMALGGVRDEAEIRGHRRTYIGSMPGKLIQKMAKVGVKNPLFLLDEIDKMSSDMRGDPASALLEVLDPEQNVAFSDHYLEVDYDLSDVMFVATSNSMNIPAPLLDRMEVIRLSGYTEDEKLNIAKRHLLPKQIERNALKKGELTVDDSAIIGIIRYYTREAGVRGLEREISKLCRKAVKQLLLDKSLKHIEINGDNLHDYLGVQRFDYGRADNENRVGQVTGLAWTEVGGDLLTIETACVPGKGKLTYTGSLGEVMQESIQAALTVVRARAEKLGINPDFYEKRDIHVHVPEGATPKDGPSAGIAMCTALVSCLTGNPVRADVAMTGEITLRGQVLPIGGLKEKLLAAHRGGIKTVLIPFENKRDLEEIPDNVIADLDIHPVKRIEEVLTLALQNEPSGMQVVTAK
Keap1 Kelch bind: Keap1 (human) Kelch domain binding; max delta Tm, degrees C; shares compounds with Keap1-Nrf2 PPI; Keap1 Kelch thermal shift, delta Tm; hits give high values; actives 8% (n = 400); AID 651823; in the data active means max delta Tm above about 0.48 degrees C
Dye-only ctr: shifts Sypro Orange melt without protein, a false positive | shares compounds with Keap1-Nrf2 PPI | delta Tm, degrees C (test concentration not listed) | 140 tested, under 10 active | Sypro Orange dye-only thermal melt, no protein, delta Tm; top dose 26 µM;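 active means at highest dose tested, delta Tm positive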
E coli Lon conf: E. coli Lon inhibition confirmation. inhibition, % at 7.94 µM. actives 31% (n = 1,400). AID 602230. shares compounds with E coli Lon inh. purified E. coli Lon, fluorescence polarization; in the data active means inhibition above about 16%
Each line names hits and unclear results; the compound was inactive in the other large screens (follow-up assays come after a bar, where shown). Compounds with a hit are over-represented: about 0.82% of the library has one in this group of screens.

O=c1[nH][nH]c2c1[C@@H](c1ccc(F)cc1)O[C@H](CCOCc1ccccc1)C2	none (no result: LANA DNA inh, RTF Ca sens act, RTF Ca sens inh, Keap1-Nrf2 PPI)
C[C@H](O)C#Cc1ccc2c(c1)O[C@@H](CN(C)Cc1ccc(-c3ccccc3)cc1)[C@H](C)CN([C@@H](C)CO)S2(=O)=O	none (no result: LANA DNA inh, RTF Ca sens act, RTF Ca sens inh, Keap1-Nrf2 PPI)
COc1ccc(C2OC34CCCCC3C(C#N)(C#N)C2(C#N)C(=N)O4)cc1 (stereo unspecified)	Keap1-Nrf2 PPI 22, E coli Lon inh 34 | Keap1 Kelch bind inactive | Dye-only ctr inactive | E coli Lon conf 34
O=c1ccc2cc3c4c(c2o1)CCCN4CCC3	RTF Ca sens act 129, Keap1-Nrf2 PPI 38, E coli Lon inh 80 | Keap1 Kelch bind inactive | E coli Lon conf 22
Cc1ccc(C2C3CN(C(C)C)CC=C3C(C#N)=C(N)C2(C#N)C#N)cc1 (stereo unspecified)	RTF Ca sens act 136, Keap1-Nrf2 PPI 23, E coli Lon inh 36 | Keap1 Kelch bind inactive | E coli Lon conf 48
Cc1cc(C)c[n+](-c2[nH]c(=O)sc2/C=N/NC([S-])=Nc2ccccc2)c1	RTF Ca sens act 75, Keap1-Nrf2 PPI 26, E coli Lon inh 70 | Keap1 Kelch bind inactive | Dye-only ctr inactive | E coli Lon conf 76
CCCCC(CC)C(=O)Oc1ccc(O)c(C(C)(C)C)c1 (stereo unspecified)	Keap1-Nrf2 PPI 15 | Keap1 Kelch bind inactive
O=C(N=Nc1c(O)[nH]c2ccc(Br)cc12)c1ccco1	none (no result: LANA DNA inh, RTF Ca sens act, RTF Ca sens inh, Keap1-Nrf2 PPI)
CCN1CC=C2C(C#N)=C(N)C(C#N)(C#N)C(CCc3ccccc3)C2C1 (stereo unspecified)	RTF Ca sens act 35, Keap1-Nrf2 PPI 22, E coli Lon inh 27 | Keap1 Kelch bind inactive | E coli Lon conf 21
CC(=O)Nc1c(N)c2ccccc2oc1=O	Keap1-Nrf2 PPI 14 | Keap1 Kelch bind inactive | Dye-only ctr inactive
Cc1ccccc1-c1cnc(C(O)c2ccc(Cl)c(F)c2)[nH]1 (stereo unspecified)	none (no result: LANA DNA inh, RTF Ca sens act, RTF Ca sens inh, Keap1-Nrf2 PPI)
COc1ccc2c(c1)c1nc3ccccc3nc1n2CC(=O)OC(C)C	Keap1-Nrf2 PPI 24 | Keap1 Kelch bind inactive | Dye-only ctr inactive
CCCCC1OC2(C)OC(=N)C1(C#N)C(C#N)(C#N)C2c1ccccc1 (stereo unspecified)	Keap1-Nrf2 PPI 30, E coli Lon inh 29 | Keap1 Kelch bind inactive | E coli Lon conf inactive
Cc1cc(C)n2c(NCc3ccccc3)c(-c3cc4ccccc4o3)nc2n1	none (no result: LANA DNA inh, RTF Ca sens act, RTF Ca sens inh, Keap1-Nrf2 PPI)
COc1ccc(OC)c(S(=O)(=O)Nc2ccc(F)cc2)c1	Keap1-Nrf2 PPI 12 | Keap1 Kelch bind inactive
Cc1noc(C)c1C(=O)OC(C)C(=O)c1c[nH]c2ccccc12 (stereo unspecified)	none (no result: LANA DNA inh, RTF Ca sens act, RTF Ca sens inh, Keap1-Nrf2 PPI)
Cc1ccc(C(=O)NCc2ccc(F)cc2)s1	none
COc1ccc(/C=N/N=C2/CC(C)(C)Cc3n[nH]c(=O)cc32)cc1	Keap1-Nrf2 PPI 13, E coli Lon inh 45 | Keap1 Kelch bind inactive | E coli Lon conf 21
N#CCc1ccc(-c2cccc3nccn23)cc1	none (no result: LANA DNA inh, RTF Ca sens act, RTF Ca sens inh, Keap1-Nrf2 PPI)
CN(C)S(=O)(=O)c1cccc(NC(=O)COc2ccccc2C(=O)NCc2ccccc2)c1	none
Fc1ccc(C2=CC(c3ccco3)n3ncnc3N2)cc1 (stereo unspecified)	RTF Ca sens act 70, Keap1-Nrf2 PPI 19, E coli Lon inh 79 | Keap1 Kelch bind inactive | E coli Lon conf inactive
CCOC(=O)c1ccc2ncc(C(=O)OCC)c(NCCN(C)C)c2c1	Keap1-Nrf2 PPI 14, E coli Lon inh 22 | Keap1 Kelch bind inactive | Dye-only ctr inactive | E coli Lon conf inactive
